Among the data in PubChem BioAssay (EPA / NIEHS) are outcome and AC50 values, retold here.

What all share (details): mRNA level, 48 h; actives raise or lower the signal
Read-out in one assay: CYP3A5 (gene 1577)
Briefly: LTEA_HepaRG_CYP3A5: Life Technologies and Expression Analysis (LTEA) Assay for CYP3A5 using HepaRG (AID 2283493). The essentials: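 Human HepaRG hepatic cells receive 48 h chemical treatment at eight concentrations (half-log steps from 100 uM) in 0.5% DMSO. Expression of CYP3A5 is quantified by Fluidigm qRT-PCR and normalized to three reference genes.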

Read-out in assay [1]: Fatty Acid-Binding Protein 1 (FABP1), FABP1 (gene 2168)
Briefly: LTEA_HepaRG_FABP1: Life Technologies and Expression Analysis (LTEA) Assay for Fatty Acid-Binding Protein 1 (FABP1) using HepaRG (AID 2283494). The essentials: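 FABP1 expression by TaqMan qRT-PCR, normalised to three housekeeping genes, in HepaRG cells after 48 h chemical treatment. Eight-point half-log series topping at 100 uM in 0.5% DMSO, duplicates; gain or loss fitted relative to vehicle.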

Read-out in assay [2]: Cytochrome P450 4A22 (Homo sapiens) (UniProt Q5TCH4)
Briefly: LTEA_HepaRG_CYP4A22: Life Technologies and Expression Analysis (LTEA) Assay for Cytochrome P450 4A22 (CYP4A22) using HepaRG (AID 2283495). In a few lines:
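HepaRG, 48 h post-plating -> serum-free induction medium; dosed 48 h, duplicate, 8 conc. (100 uM top, half-log), 0.5% DMSO. Readout: CYP4A22 mRNA by qRT-PCR, ACTB/GAPDH/POLR2A normalization; gain/loss fit relative to DMSO.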

Read-out in assay [3]: Cytochrome P450 7A1 (Homo sapiens) (UniProt P22680)
Briefly: LTEA_HepaRG_CYP7A1: Life Technologies and Expression Analysis (LTEA) Assay for Cytochrome P450 7A1 (CYP7A1) using HepaRG (AID 2283496). The essentials: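 HepaRG, 48 h exposure, 8-pt half-log series from 100 uM, 0.5% DMSO vehicle, duplicates. Readout: TaqMan qRT-PCR mRNA vs three housekeeping genes; bidirectional curve fit against DMSO baseline.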

Read-out in assay [4]: Glutathione S-Transferase (GSTA2), GSTA2 (gene 2939)
Briefly: LTEA_HepaRG_GSTA2: Life Technologies and Expression Analysis (LTEA) Assay for Glutathione S-Transferase (GSTA2) using HepaRG (AID 2283497). The essentials:
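GSTA2 transcript levels came from Fluidigm TaqMan qRT-PCR normalized to three housekeeping genes, fitted in both directions against DMSO. HepaRG cultures received chemicals for 48 h in serum-free induction medium (0.5% DMSO), 8 half-log concentrations up to 100 uM, duplicate.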

Read-out in assay [5]: Glutamate-cysteine ligase catalytic (GCLC), GCLC (gene 2729)
Put plainly: LTEA_HepaRG_GCLC: Life Technologies and Expression Analysis (LTEA) Assay for Glutamate-cysteine ligase catalytic (GCLC) using HepaRG (AID 2283498). The essentials: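 Expression by TaqMan qRT-PCR, normalized to three housekeeping genes (ACTB, GAPDH, POLR2A), with up- or down-regulation fitted against DMSO. HepaRG cells dosed in duplicate for 48 h with 8 half-log concentrations up to 100 uM, vehicle 0.5% DMSO.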

Read-out in assay [6]: Glutamate-cysteine ligase regulatory (GCLM), GCLM (gene 2730)
Put plainly: LTEA_HepaRG_GCLM: Life Technologies and Expression Analysis (LTEA) Assay for Glutamate-cysteine ligase regulatory (GCLM) using HepaRG (AID 2283500). In a few lines:
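Endpoint is GCLM transcript level by qRT-PCR, normalized to three housekeeping genes, after 48 h chemical exposure of human HepaRG cells (0.5% DMSO vehicle, top 100 uM, half-log dilutions). Fitting was bidirectional relative to DMSO.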

Read-out in assay [7]: Glutathione S-transferase M3 (GSTM3), GSTM3 (gene 2947)
Put plainly: LTEA_HepaRG_GSTM3: Life Technologies and Expression Analysis (LTEA) Assay for Glutathione S-transferase M3 (GSTM3) using HepaRG (AID 2283501). In a few lines:
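qRT-PCR read-out of GSTM3 transcript, normalized to three housekeeping genes, from human HepaRG cells after 48 h chemical exposure. Eight-point half-log series, top 100 uM, 0.5% DMSO vehicle; gain or loss fitted relative to DMSO baseline.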

Read-out in assay [8]: Heat shock 70 kDa protein 1 (HSPA1A), gene 3303
Put plainly: LTEA_HepaRG_HSPA1A: Life Technologies and Expression Analysis (LTEA) Assay for Heat shock 70 kDa protein 1 (HSPA1A) using HepaRG (AID 2283502). In a few lines: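 Cells were plated and cultured for 48 h, then switched to serum-free induction medium. Chemicals were added at eight half-log concentrations up to 100 uM for 48 h. RNA was then isolated and HSPA1A measured by qRT-PCR with bidirectional curve fitting against DMSO.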

Read-out in assay [9]: growth arrest and DNA damage 45 (GADD45G), GADD45G (gene 10912)
Briefly: LTEA_HepaRG_GADD45G: Life Technologies and Expression Analysis (LTEA) Assay for growth arrest and DNA damage 45 (GADD45G) using HepaRG (AID 2283499). In a few lines: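 HepaRG, 48 h exposure, top 100 uM, half-log 8-point series, 0.5% DMSO vehicle, duplicates. Readout: GADD45G transcript by qRT-PCR (Fluidigm array), housekeeping-normalised (ACTB/GAPDH/POLR2A). Bidirectional curve fit vs DMSO baseline.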

SMILES strings stand for the structures. Active and inactive are the calls of the source. Rule for the calls: active = hit-call score of the fitted dose curve at least 0.9, where 1 is the maximum; inactive = score below 0.9.

Usually AC50 stands for the midpoint of the concentration-response curve, whichever way the signal moves.

On to `CS(=O)(=O)NC(=O)c1cc(Oc2ccc(C(F)(F)F)cc2Cl)ccc1[N+](=O)[O-]`, for which the compound was classed as inactive (with CYP3A5 (gene 1577); in assay [1]; in assay [2]; in assay [3]; in assay [4]; in assay [5]). Besides, the compound was classed as inactive in assay [6], in assay [7] and in assay [8].
In the case of `N#CC(Br)Br`, the compound was called inactive (with CYP3A5 (gene 1577); in assay [1]; in assay [2]; in assay [3]; in assay [4]; in [5]). Further, the call in [9], in assay [6], in assay [7] and in assay [8] was inactive.
As to `Clc1ccc(C(c2ccc(Cl)cc2)C(Cl)Cl)cc1`, the AC50 was 29.7 µM (active) in the assay with CYP3A5 (gene 1577), 54.7 µM (active) in assay [1], 22.4 µM (active) in [2] and 22.5 µM (active) in [3]. Further, the outcome in assay [4], in assay [5], in assay [6], in [7] and in assay [8] was inactive.
For the compound `Nc1ccc([N+](=O)[O-])cc1`, the result (in the assay with CYP3A5 (gene 1577); in assay [1]; in assay [2]; in [3]; in assay [4]; in [5]) was inactive. For the same compound, the outcome in assay [9], in assay [6], in assay [7] and in assay [8] was inactive.
As to `Oc1ccccc1Cl`, the outcome (with CYP3A5 (gene 1577); in [1]; in assay [2]; in [3]; in [4]; in assay [5]) was inactive. For the same compound, the call in [6], in assay [7] and in assay [8] was inactive.
Regarding `C=CCc1ccc2c(c1)OCO2`, the outcome (in the assay with CYP3A5 (gene 1577); in assay [1]; in [2]; in assay [3]; in [4]; in assay [5]) was inactive. Also, the call in assay [9], in [6], in assay [7] and in assay [8] was inactive.
For `[As]#[In]`, the compound was classed as inactive (with CYP3A5 (gene 1577); in assay [1]; in assay [2]; in [3]; in assay [4]; in assay [5]). Further, the call in assay [6], in assay [7] and in assay [8] was inactive.
For the compound `CCCCCCCCOC(=O)c1ccc(C(=O)OCCCCCCCC)c(C(=O)OCCCCCCCC)c1`, the call (in the assay with CYP3A5 (gene 1577); in assay [1]; in assay [2]; in assay [3]; in assay [4]; in assay [5]) was inactive. Moreover, the compound was called inactive in assay [9], in [6], in assay [7] and in assay [8].
As for `c1ccc2c(c1)oc1ccccc12`, the outcome (with CYP3A5 (gene 1577); in [1]; in assay [2]; in [3]; in assay [4]; in assay [5]) was inactive. In addition, the call in assay [9], in assay [6], in [7] and in assay [8] was inactive.
`CCCCCCCCCCCCCN1CC(C)OC(C)C1` (stereo not given): the compound was called inactive (in the assay with CYP3A5 (gene 1577); in assay [1]; in assay [2]; in assay [3]; in assay [4]; in assay [5]). In addition, the compound was classed as inactive in assay [6], in assay [7] and in [8].
In the case of `Cc1ccc(N)c(N)c1`, the call (with CYP3A5 (gene 1577); in assay [2]; in assay [3]; in [5]; in assay [9]; in [6]) was inactive. Further, the call in assay [7] and in assay [8] was inactive. For the same compound, the results for the half-maximal activity concentration (AC50) in [1] and in assay [4] were 74.8 µM (active) and 28.9 µM (active), respectively.
As for `C[N+](C)(C)CC1CO1` (stereo not given), the result (in the assay with CYP3A5 (gene 1577); in [1]; in assay [2]; in assay [3]; in assay [4]; in assay [5]) was inactive. Moreover, the outcome in [9], in assay [6], in assay [7] and in assay [8] was inactive.
Turning to `COC(=O)Nc1nc2ccccc2[nH]1`, the call (in the assay with CYP3A5 (gene 1577); in assay [1]; in assay [2]; in assay [3]; in [4]; in assay [5]) was inactive. Further, the compound was classed as inactive in [9], in assay [6], in [7] and in assay [8].
Regarding `CNC(=O)Oc1cccc2c1OC(C)(C)C2`, the call (with CYP3A5 (gene 1577); in assay [2]; in [4]; in assay [5]; in [9]; in assay [6]) was inactive. Also, the call in assay [7] and in assay [8] was inactive. The results for the AC50 in [1] and in assay [3] were 3.45 µM (active) and 9.92 µM (active), respectively.
Take `CCN(CC)CCO`: the compound was classed as inactive (with CYP3A5 (gene 1577); in [1]; in assay [2]; in assay [3]; in assay [4]; in [5]). The result in [9], in assay [6], in [7] and in [8] was inactive.
Regarding `Nc1ccc(N=Nc2ccccc2)cc1`, the AC50 is 14.2 µM (active) with CYP3A5 (gene 1577); 21.4 µM (active) in assay [1]; 13.3 µM (active) in assay [2]; 16.4 µM (active) in assay [3]; 15.1 µM (active) in assay [4]; 7.79 µM (active) in assay [5]. In addition, the concentration at half-maximal activity (AC50) was 13.2 µM (active) in assay [7] and 34 µM (active) in assay [8]. The call in [6] was inactive.
Consider `CCN(CC)N=O`, for which the call (with CYP3A5 (gene 1577); in [1]; in assay [2]; in [4]; in assay [5]; in assay [6]) was inactive. For the same compound, the compound was classed as inactive in assay [7] and in assay [8].
In the case of `[O-][Cl+]O`, the compound was called inactive (in the assay with CYP3A5 (gene 1577); in assay [1]; in assay [4]; in [5]; in assay [9]; in assay [6]). Further, the compound was classed as inactive in [7] and in [8].
With `CC(C)(C)OOC(C)(C)CCC(C)(C)OOC(C)(C)C`, the outcome (with CYP3A5 (gene 1577); in assay [1]; in assay [2]; in assay [3]; in assay [4]; in [5]) was inactive. In addition, the compound was called inactive in [6], in [7] and in assay [8].
Turning to `CCNS(=O)(=O)C(F)(F)C(F)(F)C(F)(F)C(F)(F)C(F)(F)C(F)(F)C(F)(F)C(F)(F)F`, the outcome (in the assay with CYP3A5 (gene 1577); in assay [5]; in assay [6]; in assay [7]) was inactive. Further, the values for the half-maximal activity concentration (AC50) in assay [1], in assay [3] and in assay [4] were 59.3 µM (active), 48.2 µM (active) and 48.2 µM (active), respectively.
On to `CCC(C)c1ccc(O)cc1` (stereo not given), for which the result (with CYP3A5 (gene 1577); in [1]; in assay [2]; in assay [3]; in assay [4]; in assay [6]) was inactive. Also, the call in [7] and in assay [8] was inactive. The AC50 in assay [5] was 0.397 µM (active).
